Measured values reported in PubChem BioAssay (NCATS).
Records with an inconclusive call do not appear. The source made the active and inactive calls. The call rests on the fitted dose curve; in most records, active means well fitted curve in the direction sought with a large enough effect; inconclusive means small, poorly fitted or top-dose-only effect, or another doubt; inactive means no such curve, though single readings can be large; an effect the other way counts as inactive or inconclusive.

Key:
[1] = qHTS of pediatric cancer cell lines to identify multiple opportunities for drug repurposing: Primary screen for Rh30 cells (AID 1347107); further: nearly all actives have a fitted effect of over 75% in size
Outline: (§1)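 Cells (500-1,000/well) in growth media were settled 5 h at 37 degrees C, then given compounds for 48 h. Viability was read as CellTiter-Glo luminescence. Primary runs used MIPE at 11 points (0.78 nM-46 µM) and NPC at 8 points (0.59 nM-46 µM); follow-ups used 11 points.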

[2] = qHTS of pediatric cancer cell lines to identify multiple opportunities for drug repurposing: Primary screen for Rh41 cells (AID 1347108); further: nearly all actives have a fitted effect of over 70% in size
Outline: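 Viability was measured as metabolically active cells after 48 hours of treatment, read by CellTiter-Glo luminescence. Compounds were tested at multiple final concentrations, giving concentration-response curves.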

[3] = qHTS of pediatric cancer cell lines to identify multiple opportunities for drug repurposing: Confirmatory screen for A673 cells (AID 1347110);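 further: cells exposed to compound for 48 h before the viability read; nearly all actives have a fitted effect of over 65% in size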
Outline: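 Forty-eight-hour viability assay. Follow-up compounds ran at 11-point dilutions; positive control bortezomib at 2.3 uM final, neutral control DMSO.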

[4] = qHTS of pediatric cancer cell lines to identify multiple opportunities for drug repurposing: Confirmatory screen for SK-N-MC cells (AID 1347111);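 further: cells exposed to compound for 48 h before the readout; nearly all actives have a fitted effect of over 70% in size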
Outline: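 Metabolically active cells were quantified by ATP-dependent luminescence (CellTiter-Glo, 15 min at room temperature) following 48 h treatment. Cells had been plated at 500-1,000 per well and settled for 5 h beforehand.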

[5] = qHTS of pediatric cancer cell lines to identify multiple opportunities for drug repurposing: Confirmatory screen for BT-12 cells (AID 1347112); further: nearly all actives have a fitted effect of over 55% in size
Outline: as §1

[6] = qHTS of pediatric cancer cell lines to identify multiple opportunities for drug repurposing: Confirmatory screen for DAOY cells (AID 1347114); further: nearly all actives have a fitted effect of over 65% in size
Outline: (§2)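 Viability measured as metabolically active cells via CellTiter-Glo luminescence following 48 hours of compound exposure, 11-point dilutions in confirmatory testing. 500-1,000 cells/well plated 5 hours before dosing; controls were DMSO and 2.3 µM bortezomib.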

[7] = qHTS of pediatric cancer cell lines to identify multiple opportunities for drug repurposing: Confirmatory screen for NB-EBc1 cells (AID 1347115);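 further: cells exposed to compound for 48 h before the viability read; nearly all actives have a fitted effect of over 45% in size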
Outline: as §1

[8] = qHTS of pediatric cancer cell lines to identify multiple opportunities for drug repurposing: Confirmatory screen for SJ-GBM2 cells (AID 1347116); further: nearly all actives have a fitted effect of over 60% in size
Outline: as §2

[9] = qHTS of pediatric cancer cell lines to identify multiple opportunities for drug repurposing: Confirmatory screen for BT-37 cells (AID 1347117); further: nearly all actives have a fitted effect of over 55% in size
Outline: as §1

[10] = qHTS of pediatric cancer cell lines to identify multiple opportunities for drug repurposing: Confirmatory screen for TC32 cells (AID 1347118);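 further: cells exposed to compound for 48 h before the read; nearly all actives have a fitted effect of over 65% in size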
Outline: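 Measured quantity: luminescence from CellTiter-Glo, reflecting metabolically active TC32 cells following 48 h of compound. Curves came straight from multi-point titrations, with 8 or 11 points in primary and 11 in confirmatory screening.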

[11] = qHTS of pediatric cancer cell lines to identify multiple opportunities for drug repurposing: Confirmatory screen for control Hh wild type fibroblast cells (AID 1347121); further: nearly all actives have a fitted effect of over 70% in size
Outline: as §1

[12] = qHTS of pediatric cancer cell lines to identify multiple opportunities for drug repurposing: Confirmatory screen for U-2 OS cells (AID 1347122); further: nearly all actives have a fitted effect of over 65% in size
Outline: as §1

[13] = qHTS of pediatric cancer cell lines to identify multiple opportunities for drug repurposing: Confirmatory screen for Rh41 cells (AID 1347123);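 further: 48 h compound exposure; nearly all actives have a fitted effect of over 60% in size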
Outline: as §1

[14] = qHTS of pediatric cancer cell lines to identify multiple opportunities for drug repurposing: Confirmatory screen for RD cells (AID 1347124)
Outline: as §1

[15] = qHTS of pediatric cancer cell lines to identify multiple opportunities for drug repurposing: Confirmatory screen for Rh30 cells (AID 1347126); further: nearly all actives have a fitted effect of over 55% in size
Outline: as §1

[16] = qHTS of pediatric cancer cell lines to identify multiple opportunities for drug repurposing: Primary screen for control Hh wild type fibroblast cells (AID 1347106); further: nearly all actives have a fitted effect of over 55% in size
Outline: as §1

[17] = qHTS of pediatric cancer cell lines to identify multiple opportunities for drug repurposing: Confirmatory screen for Rh18 cells (AID 1347125); further: nearly all actives have a fitted effect of over 55% in size
Outline: as §1

[18] = qHTS of pediatric cancer cell lines to identify multiple opportunities for drug repurposing: Confirmatory screen for NB1643 cells (AID 1347109); further: nearly all actives have a fitted effect of over 45% in size
Outline: as §1

[19] = qHTS of pediatric cancer cell lines to identify multiple opportunities for drug repurposing: Confirmatory screen for LAN-5 cells (AID 1347113); further: nearly all actives have a fitted effect of over 65% in size
Outline: as §1

[20] = qHTS of pediatric cancer cell lines to identify multiple opportunities for drug repurposing: Confirmatory screen for MG 63 (6-TG R) cells (AID 1347119); further: nearly all actives have a fitted effect of over 55% in size
Outline: as §1

Measured: Potency
Potency means the concentration at half of the fitted maximal effect.

COc1ccc(F)c(F)c1C(=O)c1cnc(NC2CCN(S(C)(=O)=O)CC2)nc1N
active: [2] 7.43 µM | [3] 2.93 µM | [4] 1.31 µM | [5] 3.69 µM | [6] 8.27 µM | [8] 0.827 µM | [9] 2.33 µM | [10] 2.08 µM | [12] 3.29 µM | [13] 2.33 µM | [14] 0.827 µM
inactive: [1] | [7] | [11] | [15]

COc1cccc(-c2ccc(NC(=O)C3=C(C(=O)O)CCC3)c(F)c2)c1
inactive: [16] | [6] | [11] | [17]
active: [4] 2.93 µM | [8] 1.17 µM | [10] 18.5 µM | [12] 14.7 µM | [14] 1.17 µM | [15] 7.37 µM

Cc1[nH]c2ccccc2c1CCNCc1ccc(C=CC(=O)NO)cc1
active: [16] 1.87 µM | [18] 0.117 µM | [3] 0.329 µM | [4] 0.0827 µM | [5] 0.737 µM | [19] 261 nM | [7] 0.369 µM | [9] 0.165 µM | [10] 0.117 µM | [20] 165 nM | [13] 0.0041 µM
inactive: [8]

CCc1c2c(nc3ccc(O)cc13)-c1cc3c(c(=O)n1C2)COC(=O)[C@]3(O)CC
active: [1] 0.132 µM | [2] 0.235 µM | [3] 0.0657 µM | [5] 2.61 µM | [12] 3.69 µM | [13] 0.261 µM | [15] 1.47 µM
inactive: [8] | [11]

NCC(=O)Nc1ccc(-n2nc(C(F)(F)F)cc2-c2ccc3c(ccc4ccccc43)c2)cc1
active: [3] 11.7 µM | [4] 0.329 µM | [19] 2930 nM | [7] 7.37 µM | [8] 3.29 µM | [9] 2.93 µM | [10] 1.47 µM | [12] 0.0261 µM | [13] 7.37 µM | [14] 5.22 µM | [17] 2.61 µM
inactive: [16]

NC(=O)c1c(OCc2c(F)cc(Br)cc2F)nsc1NC(=O)NCCCCN1CCCC1
active: [1] 20.9 µM | [2] 18.7 µM

COc1c(OCCCN2CCOCC2)ccc2c3n(c(=NC(=O)c4cnc(N)nc4)nc12)CCN3
active: [18] 2.29 µM | [3] 1.02 µM | [4] 1.02 µM | [8] 2.04 µM | [9] 6.44 µM | [10] 1.02 µM | [20] 229 nM | [15] 0.456 µM
inactive: [16] | [5] | [6] | [12]

CS(=O)(=O)N1CCN(Cc2cc3nc(-c4cccc5[nH]ncc45)nc(N4CCOCC4)c3s2)CC1
active: [18] 8.51 µM | [3] 3.39 µM | [4] 1.7 µM | [7] 6.03 µM | [8] 21.4 µM | [9] 15.1 µM | [10] 1.35 µM | [13] 0.851 µM | [15] 1.07 µM
inactive: [16]

Nc1cc(C(F)(F)F)c(-c2cc(N3CCOCC3)nc(N3CCOCC3)n2)cn1
active: [1] 11.8 µM | [2] 1.18 µM | [3] 2.93 µM | [4] 5.22 µM | [10] 4.14 µM | [20] 3690 nM | [12] 5.22 µM | [13] 5.85 µM | [15] 4.14 µM

COc1cc(=C2C=c3ccccc3=N2)[nH]c1=Cc1[nH]c(C)cc1C
active: [16] 10.5 µM | [18] 14.7 µM | [3] 2.19 µM | [4] 11.7 µM | [5] 26.1 µM | [8] 43.7 µM | [9] 7.37 µM | [10] 7.37 µM | [15] 17.4 µM

Cn1cncc1[C@@](N)(c1ccc(Cl)cc1)c1ccc2c(c1)c(-c1cccc(Cl)c1)cc(=O)n2C
active: [1] 14.8 µM | [2] 14.8 µM

CC(C)(C)OC(=O)Nc1ccc(-c2cc(C(=O)NCCCCCCC(=O)NO)no2)cc1
active: [1] 7.43 µM | [2] 3.72 µM | [18] 1.17 µM | [3] 2.33 µM | [4] 0.0329 µM | [8] 4.14 µM | [12] 1.47 µM | [13] 1.85 µM | [14] 5.22 µM | [15] 10.4 µM
inactive: [11]

C=C1C(=CC=C2CCC[C@]3(C)[C@@H]([C@H](C)C=C[C@H](C)C(C)C)CC[C@@H]23)C[C@@H](O)C[C@@H]1O
active: [2] 0.935 µM | [6] 20.8 µM | [10] 23.3 µM | [20] 2930 nM
inactive: [16] | [11]

O=C(Nc1cc(C(F)(F)F)cc(C(F)(F)F)c1)c1cc(Cl)ccc1O
active: [18] 1.65 µM | [3] 3.29 µM | [4] 3.69 µM | [5] 3.69 µM | [9] 1.85 µM | [10] 2.93 µM | [20] 928 nM | [11] 2.33 µM
inactive: [16]

Cc1c(CN2CCN(S(C)(=O)=O)CC2)sc2c(N3CCOCC3)nc(-c3cnc(N)nc3)nc12
active: [16] 0.209 µM | [18] 1.31 µM | [3] 1.85 µM | [4] 0.827 µM | [9] 2.08 µM | [10] 0.737 µM | [20] 329 nM | [13] 0.928 µM
